# Over roughly 2,900 compounds, “NF-kB SEAP reporter activity, fold change vs agonist alone” has its median near 0.99; the highest 2% begin near 2.6. What follows is part of a selection rich in the highest values, with near analogues and random picks from the rest.
# Assays:
# RAW-Dual [1] = assay: NF-kB SEAP reporter activity, fold change vs agonist alone; higher = enhanced NF-kB activity
# Procedure, shortened: (§1)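 After 50 nL of library stock was delivered by pin tool to RAW-Dual macrophages (50,000 cells/well, DMEM, 384-well plates), a PRR agonist was added 1 h later and the plates were kept at 37 °C, 5% CO2. Twenty hours later, IRF was read from supernatant by QuantiLuc luminescence and NF-κB by QuantiBlue absorbance at 620 nm. Reporter activity is stated as fold change over agonist-alone wells. Wells with IncuCyte confluency under 70% of agonist controls in both mask sets were counted as cytotoxic.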
# RAW-Dual [2] = assay: NF-kB SEAP reporter activity, fold change vs agonist alone; cytotoxicity flag (confluency mask): not cytotoxic; higher = enhanced NF-kB activity
# Procedure, shortened: as §1
# RAW-Dual [3] = assay: NF-kB SEAP reporter activity, fold change vs agonist alone; cytotoxicity flag (confluency mask): cytotoxic (confluency <70% of control); higher = enhanced NF-kB activity
# Procedure, shortened: as §1
# [4] = library stock concentration (final ~1000-fold dilution): 10 mM, cytotoxicity flag (confluency mask): not cytotoxic, agonist: Imiquimod (TLR7) […]
# [5] = library stock concentration (final ~1000-fold dilution): 10 mM, cytotoxicity flag (confluency mask): not cytotoxic, agonist: MPLA (TLR4) […]
# [6] = library stock concentration (final ~1000-fold dilution): 2 mM, cytotoxicity flag (confluency mask): not cytotoxic, agonist: Imiquimod (TLR7) […]
# [7] = library stock concentration (final ~1000-fold dilution): 2 mM, cytotoxicity flag (confluency mask): not cytotoxic, agonist: MPLA (TLR4) […]
# [8] = agonist: ODN 1826 (TLR9) 0.5 ug/mL
# [9] = agonist: Pam2CSK4 (TLR2/6) 0.1 ug/mL
# [10] = agonist: Pam3CSK4 (TLR2/1) 0.1 ug/mL
# [11] = library stock concentration (final ~1000-fold dilution): 10 mM, cytotoxicity flag (confluency mask): cytotoxic (confluency <70% of control), agonist: Imiquimod (TLR7) […]
# [12] = library stock concentration (final ~1000-fold dilution): 10 mM, cytotoxicity flag (confluency mask): cytotoxic (confluency <70% of control), agonist: MPLA (TLR4) […]
compound,measurement,setting,value
O=c1nc(N2CCOCC2)oc2c(-c3cccc4c3sc3ccccc34)cccc12,NF-kB SEAP reporter activity,RAW-Dual [1]; [4],1.1
same,NF-kB SEAP reporter activity,RAW-Dual [1]; [5],1.85
O=c1cc(N2CCOCC2)oc2c(-c3cccc4c3sc3ccccc34)cccc12,NF-kB SEAP reporter activity,RAW-Dual [1]; [6],1.46
same,NF-kB SEAP reporter activity,RAW-Dual [1]; [7],2.31
O=c1cc(N2CCOCC2)oc2c1ccc1ccccc12 (library stock concentration (final ~1000-fold dilution): 2 mM),NF-kB SEAP reporter activity,RAW-Dual [2]; agonist: LPS (TLR4) 0.1 ug/mL,1.12
same,NF-kB SEAP reporter activity,RAW-Dual [2]; [8],1
same,NF-kB SEAP reporter activity,RAW-Dual [2]; [9],0.982
same,NF-kB SEAP reporter activity,RAW-Dual [2]; [10],1.07
O=c1cc(N2CCOCC2)oc2c(-c3ccccc3)cccc12,NF-kB SEAP reporter activity,RAW-Dual [1]; [11],1.07
same,NF-kB SEAP reporter activity,RAW-Dual [1]; [12],1.63
CC(=O)N1CCCC1C(=O)NC(Cc1c[nH]cn1)C(=O)NC(CO)C(=O)NC(CS)C(=O)NC(CC(N)=O)C(N)=O (stereo unspecified) (library stock concentration (final ~1000-fold dilution): 10 mM water),NF-kB SEAP reporter activity,RAW-Dual [2]; agonist: LPS (TLR4) 0.1 ug/mL,1.15
same,NF-kB SEAP reporter activity,RAW-Dual [2]; [8],1.22
same,NF-kB SEAP reporter activity,RAW-Dual [2]; [9],1.19
same,NF-kB SEAP reporter activity,RAW-Dual [2]; [10],1.02
CC(=O)N1CCCC1C(=O)NC(Cc1c[nH]cn1)C(=O)NC(CO)C(=O)NC(CS)C(=O)NC(CC(N)=O)C(N)=O (stereo unspecified),NF-kB SEAP reporter activity,"RAW-Dual [1]; library stock concentration (final ~1000-fold dilution): 10 mM water, cytotoxicity flag (confluency mask): not cytotoxic, agonist: Imiquimod (TLR7) […]",0.979
same,NF-kB SEAP reporter activity,"RAW-Dual [1]; library stock concentration (final ~1000-fold dilution): 10 mM water, cytotoxicity flag (confluency mask): not cytotoxic, agonist: MPLA (TLR4) […]",1.06
CC(C)COc1ccc(CNC(=O)N(Cc2ccc(F)cc2)C2CCN(C)CC2)cc1.CC(C)COc1ccc(CNC(=O)N(Cc2ccc(F)cc2)C2CCN(C)CC2)cc1.O=C(O)C(O)C(O)C(=O)O,NF-kB SEAP reporter activity,RAW-Dual [1]; [11],0.496
same,NF-kB SEAP reporter activity,RAW-Dual [1]; [12],1.23
CC(C)COc1ccc(CNC(=O)N(Cc2ccc(F)cc2)C2CCN(C)CC2)cc1.CC(C)COc1ccc(CNC(=O)N(Cc2ccc(F)cc2)C2CCN(C)CC2)cc1.O=C(O)C(O)C(O)C(=O)O (library stock concentration (final ~1000-fold dilution): 10 mM),NF-kB SEAP reporter activity,RAW-Dual [3]; agonist: LPS (TLR4) 0.1 ug/mL,0.205
same,NF-kB SEAP reporter activity,RAW-Dual [3]; [8],0.239
same,NF-kB SEAP reporter activity,RAW-Dual [3]; [9],0.0981
same,NF-kB SEAP reporter activity,RAW-Dual [3]; [10],0.143
CCNC1=NC2C(OC(CO)C(O)C2O)S1 (stereo unspecified),NF-kB SEAP reporter activity,RAW-Dual [1]; [4],1
same,NF-kB SEAP reporter activity,RAW-Dual [1]; [5],1.17
CCNC1=NC2C(OC(CO)C(O)C2O)S1 (stereo unspecified) (library stock concentration (final ~1000-fold dilution): 10 mM),NF-kB SEAP reporter activity,RAW-Dual [2]; agonist: LPS (TLR4) 0.1 ug/mL,1.15
same,NF-kB SEAP reporter activity,RAW-Dual [2]; [8],1.17
same,NF-kB SEAP reporter activity,RAW-Dual [2]; [9],1.04
same,NF-kB SEAP reporter activity,RAW-Dual [2]; [10],1.5
CC/C(=C(\c1ccc(O)cc1)c1ccc(OCCNC)cc1)c1ccccc1.Cl,NF-kB SEAP reporter activity,RAW-Dual [1]; [11],0.387
same,NF-kB SEAP reporter activity,RAW-Dual [1]; [12],0.632
CC/C(=C(\c1ccc(O)cc1)c1ccc(OCCNC)cc1)c1ccccc1.Cl (library stock concentration (final ~1000-fold dilution): 10 mM),NF-kB SEAP reporter activity,RAW-Dual [3]; agonist: LPS (TLR4) 0.1 ug/mL,0.354
same,NF-kB SEAP reporter activity,RAW-Dual [3]; [8],0.211
same,NF-kB SEAP reporter activity,RAW-Dual [3]; [9],0.157
same,NF-kB SEAP reporter activity,RAW-Dual [3]; [10],0.135
O=C(c1ccc(Oc2ccccc2)cc1Cl)c1c[nH]c2ncnc(NC3CCC(CO)OC3)c12 (stereo unspecified),NF-kB SEAP reporter activity,RAW-Dual [1]; [11],0.133
same,NF-kB SEAP reporter activity,RAW-Dual [1]; [12],0.252
O=C(c1ccc(Oc2ccccc2)cc1Cl)c1c[nH]c2ncnc(NC3CCC(CO)OC3)c12 (stereo unspecified) (library stock concentration (final ~1000-fold dilution): 10 mM),NF-kB SEAP reporter activity,RAW-Dual [3]; agonist: LPS (TLR4) 0.1 ug/mL,0.431
same,NF-kB SEAP reporter activity,RAW-Dual [3]; [8],0.161
same,NF-kB SEAP reporter activity,RAW-Dual [3]; [9],0.293
same,NF-kB SEAP reporter activity,RAW-Dual [3]; [10],0.129
Cc1cc(N2CC(C)NC(C)C2)ncc1-c1ccc(-c2nc3c(ccn3C)c(=O)[nH]2)cc1 (stereo unspecified) (library stock concentration (final ~1000-fold dilution): 10 mM),NF-kB SEAP reporter activity,RAW-Dual [2]; agonist: LPS (TLR4) 0.1 ug/mL,2.18
same,NF-kB SEAP reporter activity,RAW-Dual [2]; [8],0.278
same,NF-kB SEAP reporter activity,RAW-Dual [2]; [9],1.38
same,NF-kB SEAP reporter activity,RAW-Dual [2]; [10],1.63
Cc1cc(N2CC(C)NC(C)C2)ncc1-c1ccc(-c2nc3c(ccn3C)c(=O)[nH]2)cc1 (stereo unspecified),NF-kB SEAP reporter activity,RAW-Dual [1]; [4],1.14
same,NF-kB SEAP reporter activity,RAW-Dual [1]; [5],2.01
Nc1ccc(-c2ccc3ncc4ccc(=O)n(-c5cccc(C(F)(F)F)c5)c4c3c2)cn1 (library stock concentration (final ~1000-fold dilution): 10 mM),NF-kB SEAP reporter activity,RAW-Dual [3]; agonist: LPS (TLR4) 0.1 ug/mL,5.68
same,NF-kB SEAP reporter activity,RAW-Dual [3]; [8],2.16
same,NF-kB SEAP reporter activity,RAW-Dual [3]; [9],1.77
same,NF-kB SEAP reporter activity,RAW-Dual [3]; [10],3.14
CCC(=O)N1CCN(c2ccc(-n3c(=O)ccc4cnc5ccc(-c6cnc7ccccc7c6)cc5c43)cc2C(F)(F)F)CC1,NF-kB SEAP reporter activity,RAW-Dual [1]; [6],0.44
same,NF-kB SEAP reporter activity,RAW-Dual [1]; [7],1.51
COc1ccc(-c2ccc3ncc4c(c3c2)n(-c2ccc(N3CCNCC3)c(C(F)(F)F)c2)c(=O)n4C)cn1.O=C(O)/C=C\C(=O)O,NF-kB SEAP reporter activity,RAW-Dual [1]; [11],0.273
same,NF-kB SEAP reporter activity,RAW-Dual [1]; [12],0.298
CCC(=O)N1CCN(c2ccc(-n3c(=O)ccc4cnc5ccc(-c6cnc7ccccc7c6)cc5c43)cc2C(F)(F)F)CC1 (library stock concentration (final ~1000-fold dilution): 2 mM),NF-kB SEAP reporter activity,RAW-Dual [2]; agonist: LPS (TLR4) 0.1 ug/mL,1.55
same,NF-kB SEAP reporter activity,RAW-Dual [2]; [8],1.02
same,NF-kB SEAP reporter activity,RAW-Dual [2]; [9],0.421
same,NF-kB SEAP reporter activity,RAW-Dual [2]; [10],0.629
COc1ccc(-c2ccc3ncc4c(c3c2)n(-c2ccc(N3CCNCC3)c(C(F)(F)F)c2)c(=O)n4C)cn1.O=C(O)/C=C\C(=O)O (library stock concentration (final ~1000-fold dilution): 10 mM),NF-kB SEAP reporter activity,RAW-Dual [3]; agonist: LPS (TLR4) 0.1 ug/mL,0.236
same,NF-kB SEAP reporter activity,RAW-Dual [3]; [8],0.205
same,NF-kB SEAP reporter activity,RAW-Dual [3]; [9],0.085
same,NF-kB SEAP reporter activity,RAW-Dual [3]; [10],0.217
Nc1ccc(-c2ccc3ncc4ccc(=O)n(-c5cccc(C(F)(F)F)c5)c4c3c2)cn1,NF-kB SEAP reporter activity,RAW-Dual [1]; [11],2.12
same,NF-kB SEAP reporter activity,RAW-Dual [1]; [12],2.7
CCNC1(C(N)=O)CCN(c2ncnc3c2nc(-c2ccccc2Cl)n3-c2ccc(Cl)cc2)CC1.Cl,NF-kB SEAP reporter activity,RAW-Dual [1]; [6],0.57
same,NF-kB SEAP reporter activity,RAW-Dual [1]; [7],0.847
CCNC1(C(N)=O)CCN(c2ncnc3c2nc(-c2ccccc2Cl)n3-c2ccc(Cl)cc2)CC1.Cl (library stock concentration (final ~1000-fold dilution): 2 mM),NF-kB SEAP reporter activity,RAW-Dual [2]; agonist: LPS (TLR4) 0.1 ug/mL,0.587
same,NF-kB SEAP reporter activity,RAW-Dual [2]; [8],0.493
same,NF-kB SEAP reporter activity,RAW-Dual [2]; [9],0.537
same,NF-kB SEAP reporter activity,RAW-Dual [2]; [10],0.482
COc1ccc(-c2ccc3c(N4CCOCC4C)nc(N4CCOCC4C)nc3n2)cc1CO (stereo unspecified) (library stock concentration (final ~1000-fold dilution): 10 mM),NF-kB SEAP reporter activity,RAW-Dual [2]; agonist: LPS (TLR4) 0.1 ug/mL,1.62
same,NF-kB SEAP reporter activity,RAW-Dual [2]; [8],1.12
same,NF-kB SEAP reporter activity,RAW-Dual [2]; [9],0.372
same,NF-kB SEAP reporter activity,RAW-Dual [2]; [10],0.555
COc1ccc(-c2ccc3c(N4CCOCC4C)nc(N4CCOCC4C)nc3n2)cc1CO (stereo unspecified),NF-kB SEAP reporter activity,RAW-Dual [1]; [4],1.11
same,NF-kB SEAP reporter activity,RAW-Dual [1]; [5],1.53
